Experimental data from a collection of fitness landscapes (doi:10.1038/s41467-024-54723-y).
Whole data set: some 18,000 sequences, median “TetR repression strength (sort-seq, GFP reporter)” near 0.23, cut for the highest 2% near 0.68. The sample as a whole holds a higher share of the highest values than the screen did.

Target: TetR (class B, Tn10) (UniProt P04483)
Assay: TetR repression strength (sort-seq, GFP reporter) (relative to tetO2 = 1); higher = stronger repression
Conditions: E. coli
Method in brief: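 Escherichia coli SIG10-MAX cells carried a low-copy plasmid library in which eight operator positions were randomized between a constitutive promoter and sfGFP, and TetR was expressed constitutively. After 5 h of growth at 37 °C in LB with 50 µg/mL chloramphenicol, 10^6 cells were FACS-sorted into 13 fluorescence bins, and each bin was Illumina-sequenced. Repression strength was the top bin index plus one minus the read-weighted mean bin, divided by the value for the unaltered operator. Across three independent transformations, only library members with ≥30 reads in every replicate and a CV ≤0.5 were averaged.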

Chain of TetR (class B, Tn10) (P04483 whole entry): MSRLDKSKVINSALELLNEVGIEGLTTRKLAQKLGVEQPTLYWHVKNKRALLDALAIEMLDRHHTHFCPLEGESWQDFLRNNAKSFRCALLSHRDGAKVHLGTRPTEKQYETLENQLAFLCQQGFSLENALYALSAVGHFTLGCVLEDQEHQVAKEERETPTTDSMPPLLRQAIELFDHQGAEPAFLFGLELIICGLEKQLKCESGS

Sequence | TetR repression strength
TCCCTATCAGTGACGGAGA | 0.472
TCCCTATTAGTCCCAGAGA | 0.32
TCCCTGCGAGTCGGTGAGA | 0.245
TCCCGCTTAGTCCGTGAGA | 0.183
TCCCTGGCAGTTCATGAGA | 0.199
TCCCTGGCAGTCGGGGAGA | 0.473
TCCCGGGTAGTGGTGGAGA | 0.277
TCCCATACAGTGAGTGAGA | 0.176
TCCCCTATAGTGATAGAGA | 0.982
TCCCTGAGAGTCGATGAGA | 0.237
TCCCCTAGAGTGGGGGAGA | 0.195
TCCCCATGAGTAGTCGAGA | 1.03
TCCCAATCAGTGTGTGAGA | 0.101
TCCCCGTAAGTACAGGAGA | 0.368
TCCCCACGAGTAGTCGAGA | 0
TCCCGGTTAGTAATTGAGA | 0.345
TCCCCCGTAGTAGGAGAGA | 0.197
TCCCCACTAGTAAAAGAGA | 0.303
TCCCTTCAAGTGTAAGAGA | 0.158
TCCCTCCGAGTGCAGGAGA | 0.492
TCCCAGTAAGTCCGGGAGA | 0.157
TCCCTATGAGTTTAAGAGA | 1.03
TCCCGGACAGTGTGTGAGA | 0.2
TCCCTGGGAGTAAGGGAGA | 0.28
TCCCTATCAGTGCGAGAGA | 0.452
TCCCCACAAGTGGATGAGA | 1.22

Sequence | TetR repression strength
TCCCGGACAGTGCCAGAGA | 0.402
TCCCATACAGTGCGCGAGA | 0.394
TCCCGTAGAGTCGATGAGA | 0.715
TCCCTAGGAGTAACGGAGA | 0.183
TCCCTGGTAGTGACAGAGA | 1.03
TCCCGGTAAGTGAGAGAGA | 0.502
TCCCTTTAAGTTCACGAGA | 0.199
TCCCAAATAGTGGGGGAGA | 1.1
TCCCCTCTAGTGTTTGAGA | 0.945
TCCCGATCAGTTAGGGAGA | 0.313
TCCCGGTCAGTGAGAGAGA | 0.591
TCCCTAACAGTGGTAGAGA | 0.415
TCCCACATAGTTTAAGAGA | 0.187
TCCCATGGAGTACTGGAGA | 0.0311
TCCCTTTCAGTGATTGAGA | 0.713
TCCCTGGGAGTTATAGAGA | 0.354
TCCCTTAGAGTCTATGAGA | 0.159
TCCCGGATAGTGATCGAGA | 0.33
TCCCCCCAAGTCGGCGAGA | 0.00669
TCCCAGCGAGTTACAGAGA | 0.238
TCCCTTGCAGTATGAGAGA | 0.157
TCCCTTTGAGTCGCAGAGA | 0.386
TCCCCTTGAGTGTTTGAGA | 0.302
TCCCTGTGAGTGCTCGAGA | 1.14
TCCCTTTCAGTATGGGAGA | 0.422
TCCCTCACAGTGGGGGAGA | 0.189

Sequence | TetR repression strength
TCCCGAGTAGTTAAGGAGA | 0.21
TCCCGGTGAGTCAAAGAGA | 0.338
TCCCGGTAAGTGGCTGAGA | 1.11
TCCCTGCTAGTAGGAGAGA | 0.415
TCCCCTACAGTTCATGAGA | 0.189
TCCCTTTCAGTAGGGGAGA | 0.194
TCCCAGCGAGTAGACGAGA | 1.03
TCCCACTGAGTGATAGAGA | 0.551
TCCCTGTCAGTGATTGAGA | 0.592
TCCCGTCAAGTGCTTGAGA | 0.848
TCCCCCCTAGTACGTGAGA | 0.814
TCCCACCAAGTGTTCGAGA | 0.311
TCCCAATAAGTGTAAGAGA | 0.21
TCCCGCCGAGTAGGCGAGA | 0.34
TCCCTGTCAGTGAGAGAGA | 0.444
TCCCGTAAAGTTCATGAGA | 1.21
TCCCTATAAGTCATTGAGA | 0.498
TCCCGCGGAGTGGTTGAGA | 0.768
TCCCTTCTAGTTGGCGAGA | 0.281
TCCCGCATAGTACCTGAGA | 0.562
TCCCTTCTAGTCTTTGAGA | 0.693
TCCCTTAAAGTATGCGAGA | 0.238
TCCCAAGAAGTGAAAGAGA | 0.2
TCCCTTATAGTACAGGAGA | 0.103
TCCCACCGAGTGATCGAGA | 0.405
TCCCAATCAGTGAGTGAGA | 0.701

Sequence | TetR repression strength
TCCCTTTTAGTTATAGAGA | 0.231
TCCCTCCGAGTAGGTGAGA | 0.222
TCCCGCTTAGTCCTCGAGA | 0.44
TCCCACCAAGTGAGGGAGA | 0.324
TCCCGGGGAGTTATCGAGA | 0.161
TCCCTATGAGTTTGAGAGA | 0.33
TCCCAGCAAGTAGGGGAGA | 0.289
TCCCTATCAGTCGTAGAGA | 0.557
TCCCTGACAGTCGGTGAGA | 0.106
TCCCGGCGAGTGGGGGAGA | 0.193
TCCCTCGTAGTTCGTGAGA | 0.105
TCCCCGTGAGTGCATGAGA | 0.122
TCCCAGTAAGTCGGGGAGA | 0.698
TCCCTGTGAGTGATAGAGA | 0.456
TCCCAGACAGTGCTCGAGA | 0.855
TCCCGAGGAGTTAACGAGA | 0.535
TCCCGTGGAGTTGACGAGA | 0.0573
TCCCAGTCAGTTTGCGAGA | 0.167
TCCCCCTCAGTTGTAGAGA | 0.237
TCCCAATCAGTTGAAGAGA | 0.279
TCCCGTAAAGTGTTAGAGA | 0.696
TCCCACTAAGTGATAGAGA | 0.427
TCCCAGGGAGTAGGGGAGA | 0.204
TCCCGTCTAGTTCTGGAGA | 0.687
TCCCTGTTAGTGCGGGAGA | 0.226
